20 compounds from PubChem BioAssay (Tox21) can be followed below.

Values without a mark were called inactive. Records with an inconclusive call do not appear. Calls of active or inactive are those of the source. Unless noted, calls follow the shape of the dose curve; as a rule, active = well fitted curve in the direction sought with a large enough effect in the repeat runs; inconclusive = weak or mixed curves; inactive = no such curve, though single readings can be large; an effect the other way counts as inactive or inconclusive.

Assay [1] deals with Estrogen receptor (Homo sapiens) (UniProt P03372). As to the kind of experiment: qHTS assay to identify small molecule antagonists of the estrogen receptor alpha (ER-alpha) signaling pathway using the BG1 cell line in the presence of 0.1 nM 17-beta-estradiol (AID 1259244). Also: nearly all actives have a fitted effect of over 50% in size. Also: potency is read from the fitted curve at half-maximal effect. An outline of the steps: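 Reporter is a stably transfected luciferase under four estrogen responsive elements in VM7Luc4E2 cells expressing native full-length ER-alpha; inhibition of 0.1 nM (final) 17beta-estradiol-driven signal over 22 h is read by luminescence.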
In general terms: In qHTS, concentration-response curves come from the screen itself.

Assay [2] in a line: qHTS assay to identify small molecule phospholipidosis (PLD) inducers (AID 1259344; active = well fitted curve in the direction sought with a large enough effect; an effect the other way counts as inactive or inconclusive). The method, boiled down:
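Cells (HepG2, 900 per well) attach for 4 h, receive LipidTOX Red and compound together, incubate 24 h at 37 C, are fixed 30 min with paraformaldehyde/Hoechst, then imaged at one site per well.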

A short description of assay [3]: qHTS assay to identify small molecule HDAC inhibitors (AID 1259364). Also: potency is read from the fitted curve at half-maximal effect.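 Also: wild-type HCT-116 cells with endogenous class I/II HDAC activity; nearly all actives have a fitted effect of over 45% in size.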 The method, boiled down:
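Quantitative high-throughput format: overnight-seeded HCT-116 cells got compounds for 2 hr at 37C; HDAC-Glo I/II reagent added, 30 min RT, luminescence measured.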

The nature of assay [4]: qHTS assay to identify small molecule HDAC inhibitors - cell viability counter screen (AID 1259365). Also: nearly all actives have a fitted effect of over 50% in size. Also: potency is read from the fitted curve at half-maximal effect. As to activity change, negative = cytotoxicity: series mostly up to about 92 µM. The method, boiled down:
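Luminescence from CellTiter-Glo, developed 30min at room temperature, reports viability of wild-type HCT-116 cells treated 2hr with compounds at 37 C and 5% CO2 after overnight plating.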

Assay [5] in a line: qHTS assay to identify small molecule antagonists of the sonic hedgehog signaling (Shh) pathway - cell viability counter screen (AID 1259367). Also: nearly all actives have a fitted effect of over 55% in size. Also: potency is read from the fitted curve at half-maximal effect. An outline of the steps:
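Cytotoxicity was assessed in parallel with Shh reporter activity by measuring live-cell protease fluorescence (CellTiter-Fluor) in NIH/3T3 cells stably carrying Gli1-Luc, treated with compound under conditioned medium stimulation for 23 hr plus 1 hr reagent incubation.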

A short description of assay [6]: qHTS assay to identify small molecule agonists of the sonic hedgehog signaling (Shh) pathway (AID 1259368; calls by dose curve;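 also: NIH/3T3-derived 3T3Gli1-Luc cells carrying a stable Gli1-driven firefly luciferase reporter; series mostly up to about 92 µM; nearly all actives have a fitted effect of over 15% in size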). The method, boiled down:
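Quantitative high-throughput format using a Gli1-driven firefly luciferase reporter line derived from NIH/3T3 cells. After a 24 hr compound treatment at 37 C and 5% CO2, luminescence reported Gli1 response element activity.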

Assay [7] addresses Estrogen receptor beta (Homo sapiens) (UniProt Q92731). As to the kind of experiment: qHTS assay to identify small molecule agonists of the estrogen receptor beta (ER-beta) signaling pathway (AID 1259377; active = well fitted activation curve with a large enough effect in the signal ratio in the repeat runs, not every such curve was filed as active; the % refers to the signal ratio). An outline of the steps:
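HEK293T ER-beta-UAS-bla; 2% charcoal-stripped FBS; cells pre-incubated 6 hr, compound 16 hr, 37C/5% CO2; LiveBLAzer B/G FRET substrate 2 h RT; fluorescence intensity read.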

Assay [8] is described as follows: qHTS assay to identify small molecule antagonists of the sonic hedgehog signaling (Shh) pathway (AID 1259369; calls by dose curve; also: nearly all actives have a fitted effect of over 45% in size; also: potency is read from the fitted curve at half-maximal effect). An outline of the steps: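 Stable Gli1-Luc reporter NIH/3T3 clone; quantitative HTS in stimulated mode with conditioned medium. Luminescence measured after 24hr compound treatment at 37 C.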
Assay [9] can be described thus: qHTS assay to identify small molecule agonists of the sonic hedgehog signaling (Shh) pathway - cell viability counter screen (AID 1259366). Also: nearly all actives have a fitted effect of over 50% in size. Also: potency is read from the fitted curve at half-maximal effect. The method, boiled down:
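Cytotoxicity counter screen run in the same wells as the Shh reporter assay. NIH/3T3 cells carrying a Gli1 response element–driven luciferase were treated with DMSO-dissolved compounds for 24hr, and live-cell protease activity was measured with CellTiter-Fluor.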

Assay [10] has as its target Androgen receptor (Homo sapiens) (UniProt P10275). Description: qHTS assay to identify small molecule antagonists of the androgen receptor (AR) signaling pathway using the MDA cell line in the presence of 0.5 nM R1881 (AID 1259243). Also: nearly all actives have a fitted effect of over 50% in size. Also: potency is read from the fitted curve at half-maximal effect. The method, boiled down: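 Antagonist mode quantitative HTS in MDA-kb2 MMTV-luciferase cells, agonist R1881 at 0.5 nM final, 16 hr exposure at 37C and 0% CO2, luminescent detection.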
% is scaled to controls: 0 for no effect and ±100 for the full control effect.

Estrogen receptor beta (Homo sapiens), sequence (Q92731 whole entry, looked up): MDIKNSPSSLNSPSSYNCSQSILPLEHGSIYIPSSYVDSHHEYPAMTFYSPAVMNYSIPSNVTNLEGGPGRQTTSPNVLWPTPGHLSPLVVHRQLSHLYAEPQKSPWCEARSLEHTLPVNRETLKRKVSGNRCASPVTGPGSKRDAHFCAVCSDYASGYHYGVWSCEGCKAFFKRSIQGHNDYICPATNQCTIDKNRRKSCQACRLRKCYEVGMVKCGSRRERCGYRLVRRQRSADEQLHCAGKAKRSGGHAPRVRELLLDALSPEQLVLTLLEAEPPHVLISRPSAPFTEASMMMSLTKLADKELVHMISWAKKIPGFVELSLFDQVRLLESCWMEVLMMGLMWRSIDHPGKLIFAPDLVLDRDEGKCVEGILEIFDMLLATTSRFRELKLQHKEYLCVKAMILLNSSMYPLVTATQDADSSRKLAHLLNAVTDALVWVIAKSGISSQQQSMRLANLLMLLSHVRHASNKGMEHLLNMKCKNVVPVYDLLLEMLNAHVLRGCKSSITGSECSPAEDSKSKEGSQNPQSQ
Estrogen receptor (Homo sapiens), sequence (P03372 whole entry, looked up): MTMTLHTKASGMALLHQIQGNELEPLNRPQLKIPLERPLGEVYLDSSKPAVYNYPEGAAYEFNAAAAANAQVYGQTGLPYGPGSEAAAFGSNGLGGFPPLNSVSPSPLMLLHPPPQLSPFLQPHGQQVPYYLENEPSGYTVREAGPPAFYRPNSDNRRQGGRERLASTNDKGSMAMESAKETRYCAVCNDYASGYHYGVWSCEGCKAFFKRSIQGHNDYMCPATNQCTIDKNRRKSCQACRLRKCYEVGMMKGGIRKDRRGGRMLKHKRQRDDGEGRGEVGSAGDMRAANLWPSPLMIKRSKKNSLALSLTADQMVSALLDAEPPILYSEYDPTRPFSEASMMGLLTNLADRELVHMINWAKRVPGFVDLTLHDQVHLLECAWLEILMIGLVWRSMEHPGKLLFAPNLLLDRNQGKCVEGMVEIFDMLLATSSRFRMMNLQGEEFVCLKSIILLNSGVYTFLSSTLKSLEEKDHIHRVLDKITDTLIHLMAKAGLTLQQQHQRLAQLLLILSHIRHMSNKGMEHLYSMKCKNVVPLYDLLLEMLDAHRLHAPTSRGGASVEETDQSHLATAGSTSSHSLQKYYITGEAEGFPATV
Androgen receptor (Homo sapiens), sequence (P10275 whole entry, looked up): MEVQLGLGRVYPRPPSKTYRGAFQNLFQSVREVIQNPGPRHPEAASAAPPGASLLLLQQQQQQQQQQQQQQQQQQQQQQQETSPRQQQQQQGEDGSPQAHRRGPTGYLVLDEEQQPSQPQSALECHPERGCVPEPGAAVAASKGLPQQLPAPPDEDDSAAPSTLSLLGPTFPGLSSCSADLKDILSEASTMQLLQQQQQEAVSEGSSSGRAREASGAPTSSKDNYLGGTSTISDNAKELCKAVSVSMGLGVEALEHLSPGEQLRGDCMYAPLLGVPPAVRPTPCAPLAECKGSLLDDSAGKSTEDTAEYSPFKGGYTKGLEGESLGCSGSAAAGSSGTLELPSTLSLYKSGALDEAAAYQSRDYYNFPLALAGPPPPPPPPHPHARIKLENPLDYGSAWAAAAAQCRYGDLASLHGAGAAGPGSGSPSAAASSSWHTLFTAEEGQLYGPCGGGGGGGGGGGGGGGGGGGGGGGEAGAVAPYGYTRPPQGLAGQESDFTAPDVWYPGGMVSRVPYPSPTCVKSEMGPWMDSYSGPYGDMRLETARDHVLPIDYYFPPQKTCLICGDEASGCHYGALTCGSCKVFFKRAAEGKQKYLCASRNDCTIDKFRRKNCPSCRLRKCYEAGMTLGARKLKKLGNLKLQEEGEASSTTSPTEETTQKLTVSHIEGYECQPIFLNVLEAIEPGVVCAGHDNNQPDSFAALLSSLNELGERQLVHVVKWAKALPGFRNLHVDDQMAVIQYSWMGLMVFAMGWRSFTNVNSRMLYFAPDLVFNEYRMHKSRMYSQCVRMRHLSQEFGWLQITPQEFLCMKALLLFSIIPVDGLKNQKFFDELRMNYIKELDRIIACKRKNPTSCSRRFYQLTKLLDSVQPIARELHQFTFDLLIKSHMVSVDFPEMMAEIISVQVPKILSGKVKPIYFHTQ

As to `Cc1c(Cl)c(=O)oc2cc(OP(=O)(OCCCl)OCCCl)ccc12`, the Potency result in assay [1], in [2], in assay [3], in assay [4], in assay [5] and in [6] was “inactive” in each case. Besides, the Potency entry in assay [7] was “inactive”.

On to `C[C@H]1CC[C@@H]2[C@@H](C)[C@H]3[C@H](C[C@H]4[C@@H]5CC=C6CC(O[C@@H]7O[C@H](CO)[C@H](O)[C@H](O[C@@H]8O[C@H](CO)[C@@H](O)[C@H](O)[C@H]8O)[C@H]7O[C@H]7O[C@@H](C)[C@H](O)[C@@H](O)[C@H]7O)CC[C@]6(C)[C@H]5CC[C@]34C)N2C1` (stereo not given in full), for which the Potency entry in assay [1], in assay [2], in assay [3], in assay [5], in assay [6] and in assay [8] was “inactive” in each case. Moreover, the Potency in assay [4] was 28.2 µM (active).

Consider `Oc1ccc(C(=C(Cl)Cl)c2ccc(O)cc2)cc1`, for which the Potency in [1] was 61 µM (active); in assay [8], 9.67 µM (active). Also, the Potency entry in assay [3], in assay [4], in assay [9], in [5] and in [6] was “inactive” in each case.

For the compound `CC(C)(C)OO`, the Potency entry in assay [10], in assay [3], in [9], in assay [5], in assay [6] and in assay [8] was “inactive” each time.

Take `COC12CC[C@@]3(C[C@@H]1C(C)(O)C(C)(C)C)[C@H]1Cc4ccc(O)c5c4[C@@]3(CCN1CC1CC1)[C@H]2O5` (stereo not given in full): the Potency was 24.2 µM (active) in assay [1], 24.2 µM (active) in assay [9], 17.1 µM (active) in assay [5] and 4.82 µM (active) in [8]. Also, the Potency result in assay [2], in assay [3], in assay [4] and in assay [6] was “inactive” each time.

On to `C[CH2][Hg][N]1C(=O)C2C(C1=O)C1(Cl)C(Cl)=C(Cl)C2(Cl)C1(Cl)Cl` (stereo not given), for which the figures for the Potency in assay [10], in assay [9] and in [8] were 7.3 µM (active), 7.3 µM (active) and 14.6 µM (active), respectively. Moreover, the activity change, negative = cytotoxicity in assay [4] is -3.87% [at 19 µM]. The activity change in assay [6] was -11.5% [at 18.9 µM, stronger effect = higher value].

Take `COc1ccc(OC)c(CC(C)N)c1` (stereo not given): the Potency entry in [1], in [2], in assay [3], in assay [4], in assay [9] and in assay [5] was “inactive” each time. In addition, the Potency entry in assay [6], in assay [8] and in assay [7] was “inactive” each time.

On to `Oc1ccccc1Br`, for which the Potency result in assay [1], in assay [3], in [4], in assay [9], in [5] and in assay [6] was “inactive” throughout. The Potency entry in assay [8] was “inactive”.

`CC[C@H](C)[C@H]1O[C@]2(C=C[C@@H]1C)C[C@@H]1C[C@@H](C/C=C(\C)[C@@H](O[C@H]3C[C@H](OC)[C@@H](O[C@H]4C[C@H](OC)[C@@H](O)[C@H](C)O4)[C@H](C)O3)[C@@H](C)/C=C/C=C3\CO[C@@H]4[C@H](O)C(C)=C[C@@H](C(=O)O1)[C@]34O)O2`: the Potency was 22.8 µM (active) in assay [1], 36.1 µM (active) in assay [9] and 16.1 µM (active) in assay [8]. Besides, the Potency entry in [2], in assay [3], in [4] and in [6] was “inactive” each time.

Consider `CCC(C)c1cc([N+](=O)[O-])cc([N+](=O)[O-])c1OC(=O)C=C(C)C` (stereo not given), for which the Potency in assay [10] was 54.5 µM (active); in assay [8] it was 9.69 µM (active). Moreover, the Potency entry in assay [3], in [4], in assay [6] and in assay [7] was “inactive” throughout.

Consider `O=[N+]([O-])c1cc([N+](=O)[O-])c2ccccc2c1`, for which the Potency was 4.33 µM (active) in [10] and 1.22 µM (active) in assay [8]. Moreover, the Potency result in assay [3], in assay [9], in assay [5] and in assay [6] was “inactive” each time.

`CCOC(=O)OC1=C(c2cc(C)ccc2C)C(=O)NC12CCC(OC)CC2` (stereo not given): the Potency result in assay [1], in [3], in assay [4], in assay [9], in assay [5] and in assay [6] was “inactive” each time. Besides, in assay [8], the Potency was 17.2 µM (active).

For `Oc1c(Cl)c(Cl)cc(Cl)c1Cl`, in assay [10], the Potency is 66.7 µM (active). Moreover, the Potency entry in assay [9], in [5] and in [6] was “inactive” in each case.

Consider `CC(=[OH+])/C=C(/C)[O-].CC(=[OH+])/C=C(\C)[O-].CC(=[OH+])/C=C(\C)[O-].[Al]`, for which the Potency result in assay [1], in assay [3], in assay [4], in [9], in assay [5] and in assay [6] was “inactive” each time. Also, the Potency entry in assay [8] is “inactive”.

In the case of `CCC(C)c1cc(C(C)(C)C)cc(-n2nc3ccccc3n2)c1O` (stereo not given), the Potency result in assay [10], in assay [3], in [9], in assay [5], in assay [6] and in assay [8] was “inactive” in each case. For the same compound, in [7], the Potency result was “inactive”.

As to `ClCc1ccc(Cl)cc1Cl`, the Potency entry in assay [1], in assay [3], in assay [4], in assay [9], in assay [5] and in assay [6] was “inactive” in each case. Besides, in assay [8], the Potency entry was “inactive”.

Take `O=C(O)c1cc[c]([Hg][Cl])cc1`: the Potency entry in assay [1], in [4] and in assay [6] was “inactive” each time. Moreover, the Potency is 30.6 µM (active) in assay [3], 27.3 µM (active) in assay [9], 43.3 µM (active) in assay [5] and 1.72 µM (active) in assay [8].

As for `O=C(CCl)C(Cl)Cl`, the Potency result in assay [1], in assay [3], in [4] and in [6] was “inactive” in each case. The Potency in assay [9] was 17.4 µM (active); in assay [5] it was 17.4 µM (active); in assay [8] it was 2.76 µM (active).

Regarding `CCOCCOC(C)=O`, the Potency entry in [1], in [2], in [3], in [9], in [5] and in assay [6] was “inactive” throughout.

As to `CCCCCCCCCC[N+](C)(C)CCCCCCCCCC`, the Potency in assay [1] is 30.6 µM (active); in assay [4] it was 68.6 µM (active); in assay [9] it was 21.7 µM (active); in assay [5] it was 13.7 µM (active); in [8], 0.969 µM (active). For the same compound, the Potency result in assay [2], in assay [3] and in assay [6] was “inactive” throughout.
